Shiga toxin inh: inhibitors of Shiga toxin in Vero cells | Vero cells, Shiga toxin protein synthesis inhibition reporter | inhibition, % at 38.7 µM | 290,000 compounds, 9.2% hits | AID 2315; in the data active = inhibition mostly above about 28%, no sharp cut-off; inactive = mostly below about 43%; note: 0% is about no effect
AMA1 RON2 block: AMA1-RON2 (P. falciparum) interaction inhibition. AlphaScreen AMA1-biotinylated RON2 peptide binding. Potency, µM (doses to about 58.2 µM), without a hit: at the top dose activity change, negative = inhibition, most hits filed as inhibitors. 360,000 compounds, 0.2% hits; active = well fitted inhibition curve with a large enough effect; inconclusive = small, poorly fitted or top-dose-only effect; inactive = no such curve, though single readings can be large or run the other way;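 note: potency is the fitted concentration of half-maximal effect; 0% = vehicle wells and -100% = peptide control; nearly all actives have a fitted effect of over 45% in size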
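AMA1 (3D7) with his tag at 25 nM final met compounds first, then biotinylated RON2 peptide at 25 nM; detection used donor plus acceptor beads, 10 µg/mL apiece, read by AlphaScreen after 30 min at room temperature.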
LASV entry inh: blocks Lassa virus binding to or entry into cells | Lassa virus pseudotype entry inhibition, cell reporter | 300,000 compounds, 1.2% hits | AID 540256 | Potency, µM (titrated, usually from 37.9 µM), for the others: at the top dose activity change, negative = inhibition, most hits filed as inhibitors; calls by dose curve; tested in HEK293 cells; note: potency is the fitted concentration of half-maximal effect; % is set by controls: 0 for no effect and ±100 for the full control effect; nearly all actives have a fitted effect of over 50% in size
Cycloheximide cs: affects cycloheximide protein synthesis inhibition readout, counter-screen | cell reporter, cycloheximide protein synthesis inhibition counterscreen | max response, % | 300,000 compounds, 12% hits | AID 2314; in the data active = max response mostly above about 13%, no sharp cut-off; inactive = mostly below about 14%; note: read at 38.3 µM for the half of the compounds with a filed dose; 0% is about no effect
MARV entry inh: blocks Marburg virus binding to or entry into cells | AID 540276 | 300,000 compounds, 1.8% hits | Potency, µM (series often up to 37.8 µM), for the others: at the highest dose activity change, negative = inhibition, usual class: inhibitors | Marburg virus pseudotyped entry inhibition, cell reporter; calls by dose curve; tested in HEK293 cells; note: potency is the fitted concentration of half-maximal effect; % is set by controls: 0 for no effect and ±100 for the full control effect
An asterisk follows results filed as active; ? = inconclusive; / = not tested or not shown; ! = not confirmed by another sample; [ ] = remark or other dose. The full list was thinned out, with hits kept by preference.

SMILES	Shiga toxin inh	AMA1 RON2 block	LASV entry inh	Cycloheximide cs	MARV entry inh
CN(Cc1ccccc1)C(=O)COC(=O)Cc1ccc(Cl)cc1	/	-5.1%	9.4%[46.1 µM]	/	-5.6%[46.1 µM]
COc1ccc(N=Cc2ccc[nH]2)cc1	-7.0	0.0%	16.2%	1.6	7.9%
C[C@@H](C(=O)NCCc1ccccc1F)N1C(=O)N2CCc3c([nH]c4ccccc34)[C@@]2(C)C1=O	29.6*	-26.3%	/	23.3*	/
COc1cccc(Oc2ccc(C(F)(F)F)cc2NC(=O)CN2C(=O)NC3(CCCC3)C2=O)c1	/	-27.5%	/	/	/
COCCC(=O)N1CCC(Oc2ccc(C(=O)NC3CCOC(C)(C)C3)cc2)CC1 (stereo not given)	-5.1	-4.8%	8.2%[46.1 µM]	-2.2	6.2%[46.1 µM]
COC(=O)c1cc(C)nc2c1C(=O)C(=O)C=C2N1CCOCC1	-24.9	?	?	-6.0	?
O=[N+]([O-])c1ccc(-c2ccc(C=Nc3cccc4ccccc34)o2)cc1	7.0	?	-11.1%	6.6	0.0%
O=C(COC(=O)c1c2c(nc3ccccc13)/C(=C\c1cccs1)CCC2)Nc1ccccc1	9.8	6.8%	?	0.1	?
CC(C)c1ccc(/C=C/C(=O)NCCC2=CCCCC2)cc1	17.0	18.3%	-26.6%	16.6*	11.2%
Cc1cccc(N(Cc2ccccc2)C(=O)CCl)c1	20.6	16.4%	-13.5%	7.7	?
O=C(COC(=O)c1ccco1)Nc1nc2c(F)c(F)c(F)cc2s1	-4.9	10.0%	-1.1%[46.1 µM]	1.6	5.0%[46.1 µM]
CC(C)(C)C1=CC(=O)C(N2CCOCC2)=CC1=O	26.6	-25.3%	12.6µM*	-3.3	?
CC(=O)c1ccc(NC(=O)COC(=O)c2c3c(nc4ccccc24)/C(=C\c2cccs2)CCC3)cc1	16.9	-17.0%	?	14.7*	8.91µM*
CC1=NN(c2ccccc2)C(=O)/C1=C/c1c(O)n(-c2ccc(F)c(Cl)c2)[nH]c1=O	19.1	-15.0%	20.3%	17.4*	?
CSc1nc(NC(C)(C)C)nc(Oc2ccc(=O)n(C)n2)n1	33.2	-15.7%	17.8%	-1.8	?
S=C(c1ccc(-c2ccc(Cl)cc2Cl)o1)N1CCCC1	22.5	-4.4%	/	17.7*	/
NC(=O)N/N=C/c1ccc(-c2ccc([N+](=O)[O-])cc2)o1	24.9	-6.8%	/	25.1*	-0.2%
Cc1ccc(CN2CCC(c3nc4ccc(Cl)cc4[nH]3)CC2)cc1	-8.7	-10.1%	?	-3.8	4.11µM*
CN(Cc1ccccc1)C(=O)CCC1CCN(C(=O)CCC(F)(F)F)CC1	/	11.5%	?	32.1*	0.5%
Nc1c(C(=O)c2ccccc2)oc2ccc(Br)cc12	82.9*	14.1%	18.0%	27.7*	23.7%
Cc1cccc(Oc2ccc(N)cc2)c1	42.8	-14.0%	-1.1%	31.3*	23.3%
Cc1nc(COc2ccccc2Cl)sc1-c1ccnc(N)n1	49.0*	-11.4%	-5.6%	19.3*	?
O=C(Nc1ccc2nc(-c3ccc(Br)o3)[nH]c2c1)c1ccco1	74.0*	-10.7%	?	23.5*	?
Nc1ccc(Oc2cccc(Oc3ccc(N)cc3)c2)cc1	-20.6	31.6µM*	?	-16.7	?
O=C(Nc1cccc(F)c1F)C1CCN(c2ncccn2)CC1	/	/	22.1%[46.1 µM]	/	-13.2%[46.1 µM]
SMILES	Shiga toxin inh	AMA1 RON2 block	LASV entry inh	Cycloheximide cs	MARV entry inh
COc1cccc(C=NNc2nc3ccccc3s2)c1OC	/	-1.6%	-19.4%[46.1 µM]	/	?
O=C(CN1C(=O)NC2(CCCC2)C1=O)Nc1nc2c(F)cc(F)cc2s1	/	4.1%	-10.9%[46.1 µM]	/	11.9%
COc1ccc(/C(C)=N/Nc2nccnc2Cl)cc1	/	83.3%	/	/	/
CCN(CC)C(=O)[C@H]1CC(CC(=O)NCc2ccco2)C(=O)N2CCc3c([nH]c4ccc(OC)cc34)[C@]12C (stereo not given in full)	/	-5.1%	/	/	-0.5%
CC(C)Cn1c(N)c(C(=O)CSc2nnc(C3CC3)n2C2CC2)c(=O)n(C)c1=O	/	-9.6%	1.2%	/	0.5%
Cc1cc2oc(=O)cc(CN3CCN(S(=O)(=O)c4cccs4)CC3)c2cc1C	-2.3	-0.1%[11.6 µM]	14.1µM*	-2.6	14.1µM*
CC(C)c1ccc(/C=C/C(=O)NCCCc2ccccc2)cc1	22.1	-6.3%	8.6%	6.9	5.5%
O=C1CC(c2ccccc2)Sc2ccccc2N1Cc1ccc(F)cc1 (stereo not given)	/	/	/	/	2.0%[46.1 µM]

Screens deposited in PubChem by National Center for Advancing Translational Sciences (NCATS).
